Results reported in the supplement of paper PMC8728848.
Many of the other results were omitted from the sample, so the strongest signals are more common in it than they were.

What was measured:
Experiment in all cases: glycan array binding signal (z-score within array); higher = stronger binding
Conditions in all cases: glycan notation: IUPAC condensed, linker removed
[1] = target: Fuc(a1-2)Gal(b1-3)GlcNAc(b1-2)Man(a1-3)[Fuc(a1-2)Gal(b1-3)GlcNAc(b1-2)Man(a1-6)]Man(b1-4)GlcNAc(b1-4)GlcNAc
Method in brief: (§1)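 The Consortium for Functional Glycomics database supplied 3228 glycan arrays, of which those lacking an available protein sequence were dropped. The binding signal, a within-array Z-score, was averaged across arrays of the same protein sequence and across linkers. Negative scores can be read as non-binding.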

[2] = target: Fuc(a1-2)Gal(b1-3)GlcNAc(b1-3)GalNAc
Method in brief: as §1

[3] = target: Fuc(a1-2)Gal(b1-3)[Fuc(a1-4)]GlcNAc
Method in brief: as §1

[4] = target: Fuc(a1-2)Gal(b1-3)[Fuc(a1-4)]GlcNAc(b1-3)[Gal(b1-4)GlcNAc(b1-6)]Gal(b1-4)Glc
Method in brief: as §1

[5] = target: Fuc(a1-2)Gal(b1-4)GlcNAc(b1-2)[Fuc(a1-2)Gal(b1-4)GlcNAc(b1-4)]Man(a1-3)[Fuc(a1-2)Gal(b1-4)GlcNAc(b1-2)Man(a1-6)]Man(b1-4)GlcNAc(b1-4)GlcNAc
Method in brief: as §1

[6] = target: Fuc(a1-2)Gal(b1-4)GlcNAc(b1-3)Gal(b1-4)GlcNAc
Method in brief: as §1

[7] = target: Fuc(a1-2)Gal6S(b1-4)Glc6S
Method in brief: as §1

[8] = target: Fuc(a1-2)[Gal(a1-3)]Gal(b1-3)GlcNAc
Method in brief: as §1

[9] = target: Fuc(a1-2)[Gal(a1-3)]Gal(b1-4)GlcNAc
Method in brief: as §1

[10] = target: Fuc(a1-2)[Gal(a1-3)]Gal(b1-4)GlcNAc(b1-2)Man(a1-3)[Fuc(a1-2)[Gal(a1-3)]Gal(b1-4)GlcNAc(b1-2)Man(a1-6)]Man(b1-4)GlcNAc(b1-4)GlcNAc
Method in brief: as §1

[11] = target: Fuc(a1-2)[GalNAc(a1-4)]Gal(b1-4)GlcNAc
Method in brief: as §1

[12] = target: Fuc(a1-3)[Gal(b1-4)]GlcNAc(b1-2)Man(a1-3)[Fuc(a1-3)[Gal(b1-4)]GlcNAc(b1-2)Man(a1-6)]Man(b1-4)GlcNAc(b1-4)[Fuc(a1-6)]GlcNAc
Method in brief: as §1

[13] = target: Fuc(a1-3)[Gal3S(b1-4)]GlcNAc6S
Method in brief: as §1

[14] = target: Gal(a1-3)[Gal(a1-4)]Gal(b1-4)GlcNAc
Method in brief: as §1

[15] = target: Gal(a1-4)Gal(b1-3)GlcNAc(b1-2)Man(a1-3)[Gal(a1-4)Gal(b1-3)GlcNAc(b1-2)Man(a1-6)]Man(b1-4)GlcNAc(b1-4)GlcNAc
Method in brief: as §1

[16] = target: Gal(b1-3)GlcNAc(b1-2)Man(a1-3)[GlcNAc(b1-4)][Gal(b1-3)GlcNAc(b1-2)Man(a1-6)]Man(b1-4)GlcNAc(b1-4)GlcNAc
Method in brief: as §1

[17] = target: Gal(b1-4)GalNAc(b1-3)[Fuc(a1-2)]Gal(b1-4)GlcNAc
Method in brief: as §1

[18] = target: Gal(b1-4)GlcNAc(a1-6)Gal(b1-4)GlcNAc
Method in brief: as §1

[19] = target: Gal(b1-4)GlcNAc(b1-2)Man(a1-3)Man(b1-4)GlcNAc(b1-4)GlcNAc
Method in brief: as §1

[20] = target: Gal(b1-4)GlcNAc(b1-2)Man(a1-3)[Gal(b1-4)GlcNAc(b1-2)Man(a1-6)][GlcNAc(b1-4)]Man(b1-4)GlcNAc(b1-4)[Fuc(a1-6)]GlcNAc
Method in brief: as §1

[21] = target: Gal(b1-4)GlcNAc(b1-2)[Gal(b1-4)GlcNAc(b1-6)]Man(a1-6)[GlcNAc(b1-4)][Gal(b1-4)GlcNAc(b1-2)Man(a1-3)]Man(b1-4)GlcNAc(b1-4)GlcNAc
Method in brief: as §1

[22] = target: Gal(b1-4)GlcNAc(b1-2)[Gal(b1-4)GlcNAc(b1-6)]Man(a1-6)[GlcNAc(b1-4)][Gal(b1-4)GlcNAc(b1-2)[Gal(b1-4)GlcNAc(b1-4)]Man(a1-3)]Man(b1-4)GlcNAc(b1-4)[Fuc(a1-6)]GlcNAc
Method in brief: as §1

[23] = target: Gal(b1-4)GlcNAc(b1-3)Gal(b1-3)GalNAc
Method in brief: as §1

[24] = target: Gal(b1-4)GlcNAc(b1-3)Gal(b1-4)GlcNAc(b1-3)Gal(b1-4)GlcNAc
Method in brief: as §1

[25] = target: Gal(b1-4)GlcNAc(b1-3)Gal(b1-4)GlcNAc(b1-3)Gal(b1-4)GlcNAc(b1-2)Man(a1-3)[Gal(b1-4)GlcNAc(b1-3)Gal(b1-4)GlcNAc(b1-3)Gal(b1-4)GlcNAc(b1-2)Man(a1-6)]Man(b1-4)GlcNAc(b1-4)GlcNAc
Method in brief: as §1

[26] = target: Gal(b1-4)GlcNAc(b1-3)Gal(b1-4)GlcNAc(b1-3)Gal(b1-4)GlcNAc(b1-3)Gal(b1-4)GlcNAc(b1-2)Man(a1-3)[Gal(b1-4)GlcNAc(b1-3)Gal(b1-4)GlcNAc(b1-3)Gal(b1-4)GlcNAc(b1-3)Gal(b1-4)GlcNAc(b1-2)Man(a1-6)]Man(b1-4)GlcNAc(b1-4)[Fuc(a1-6)]GlcNAc
Method in brief: as §1

[27] = target: Gal(b1-4)GlcNAc(b1-3)Gal(b1-4)[Fuc(a1-3)]GlcNAc(b1-3)Gal(b1-4)[Fuc(a1-3)]GlcNAc
Method in brief: as §1

B1: PX9961M-bvu-482-23-482 (Bacteroides vulgatus) (protein)
chain: WLDLAPSTQVDTETSINVLSDIEFTLNGIYSTMQSSDAYSGRLVYYGDVTGDDMQAVSSTKRTGNYYRFNFTKDNGPSSHWSYLYSIIQNCNLILMNVDKLSIDEDETEYKNDLKGQALAIRGMALFDLTRIFGYPYLKDNGASLGVPIVKELSTIDSKPARNTVAECYTEIISDLKNSTELLSGDFNKGKVNRWAAMTLLSRVYLYKGEYNEALTMAENAIKGAEKEGYALWTNEEYPTAWGNDASASNPGEILFEIVNLTTDSPGKESMGYLNSYNGYDDMCITCSFYQLLKKDPKDVRLKILSFDKKYYAYVNKYQPQQGENITDANIPLIRLSEAYLNAAEAAVQTGDNAKAVKYLNSIVQRANPENSVEGKTLTLENVLDERRKELVAEGHRMYDVIRNGMTVKRIDVKDSDINKTKHNTAYMEYDWNFHKILLPIPKKEMDANPNMKQNPGYVD
[1]
  glycan array binding signal (z-score): 0.321
[2]
  glycan array binding signal (z-score): -1.09
[3]
  glycan array binding signal (z-score): -0.893
[4]
  glycan array binding signal (z-score): 0.057
[5]
  glycan array binding signal (z-score): 1.74
[6]
  glycan array binding signal (z-score): -1.33
[7]
  glycan array binding signal (z-score): 0.138
[8]
  glycan array binding signal (z-score): -0.45
[9]
  glycan array binding signal (z-score): -0.597
[10]
  glycan array binding signal (z-score): 1.68
[11]
  glycan array binding signal (z-score): -0.779
[12]
  glycan array binding signal (z-score): 1.97
[13]
  glycan array binding signal (z-score): -0.788
[14]
  glycan array binding signal (z-score): 4.04
[15]
  glycan array binding signal (z-score): 1.92
[16]
  glycan array binding signal (z-score): -0.064
[17]
  glycan array binding signal (z-score): -0.62
[18]
  glycan array binding signal (z-score): 1.66
[19]
  glycan array binding signal (z-score): 0.327
[20]
  glycan array binding signal (z-score): 0.416
[21]
  glycan array binding signal (z-score): -0.402
[22]
  glycan array binding signal (z-score): -0.596
[23]
  glycan array binding signal (z-score): -1.18
[24]
  glycan array binding signal (z-score): -0.219
[25]
  glycan array binding signal (z-score): 1.88
[26]
  glycan array binding signal (z-score): 0.966
[27]
  glycan array binding signal (z-score): -0.719
